The list is not random: actives were taken first. Their share in the collection is about 4.4%.
TIM10 inh – growth inhibitors of isogenic TIM10 control yeast, primary screen, counter-screen for tim10-1 yeast inhibitor project, luminescence, uHTS; 330,000 compounds, 1.4% hits; AID 463195, 2010; inhibition, % at 10 µM; S. cerevisiae TIM10 strain growth, BacTiter-Glo luminescence, 24 h;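 active means inhibition of 40% or more at the single tested concentration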;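 further: wild-type TIM10 isogenic control strain grown at permissive 25 °C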
tim10-1 inh – growth inhibitors of tim10-1 mutant yeast, primary screen, luminescence, uHTS; S. cerevisiae tim10-1 ts strain growth, BacTiter-Glo, 24 h; inhibition, % at 20 µM; 330,000 compounds, 2.2% hits; AID 463190, 2010;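 active means inhibition of at least 40%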;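 further: mutant grown at 25 °C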
tim23-1 inh – growth inhibitors of tim23-1 mutant yeast, primary screen, luminescence, uHTS | S. cerevisiae tim23-1 growth, BacTiter-Glo luminescence, 24 h | inhibition, % at 20 µM | 330,000 compounds, 1.3% hits;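 active means growth inhibition of the mutant yeast at or above 50%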;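 further: temperature-sensitive mutant grown at 25 °C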
SKKanGAS inh – S. pyogenes SKKanGAS growth inhibitors in kanamycin, primary screen, streptokinase expression inhibitor project, SKKanGAS strain, BacTiter-Glo luminescence. 6 h. inhibition, % at 7.5 µM. 300,000 compounds, 1.3% hits. AID 1662, 2009;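 active means mean replicate score, as percent of positive control median, at least 50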;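 further: strain carries kanamycin resistance gene driven by streptokinase promoter and grows in 40 µg/ml kanamycin; loss of luminescence reflects streptokinase promoter inhibition or plain growth inhibition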
PfHsp90 yeast 2 – growth inhibition of PfHsp90-expressing yeast, primary screen, antimalarial PfHsp90 inhibitor project, S. cerevisiae, BacTiter-Glo luminescence, single point, set 2. BacTiter-Glo ATP, 48 h; yeast lacking PDR1 and PDR3 efflux regulators. inhibition, % at 9.4 µM. 310,000 compounds, 0.32% hits. AID 504621, 2011;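 active means every replicate shows inhibition above about 80%, whatever the replicate mean, limit read from the data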
tim10-1 confirm – growth inhibitors of tim10-1 mutant yeast, confirmation, single concentration, luminescence, S. cerevisiae; S. cerevisiae tim10-1 ts strain growth, BacTiter-Glo, 24 h; inhibition, % at 20 µM; 7,400 compounds, 56% hits; shares compounds with tim10-1 inh;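 active means inhibition of yeast growth at or above a set limit in either of two repeat tests at 20 µM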;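 further: tim10-1 mutant grown at permissive 25 °C to find synthetic lethal compounds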
TIM10 conf – growth inhibitors of wild-type TIM10 yeast, confirmation, counter-screen for tim10-1 synthetic lethality project, single concentration, luminescence, S. cerevisiae | shares compounds with TIM10 inh | S. cerevisiae tim10 strain growth, BacTiter-Glo luminescence, 24 h | inhibition, % at 10 µM | 4,600 compounds, 63% hits | AID 463215, 2010;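 active means inhibition of yeast growth at or above a set limit in either of two replicates at 10 µM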; further: this counterscreen used the strain with wild-type TIM10
tim23-1 confirm – tim23-1 mutant yeast growth inhibitors, confirmation, luminescence, single concentration | inhibition, % at 20 µM | AID 463218, 2010 | S. cerevisiae tim23-1 growth, BacTiter-Glo luminescence, 24 h | shares compounds with tim23-1 inh | 4,400 compounds, 83% hits;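 active means inhibition above about 39% in either of two replicate wells at 20 µM, limit read from the data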;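 further: temperature-sensitive tim23-1 mutant grown at 25 °C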
Numbers stand for hits; . = inactive; / = not tested or not shown.

SMILES	TIM10 inh	tim10-1 inh	tim23-1 inh	SKKanGAS inh	PfHsp90 yeast 2	tim10-1 confirm	TIM10 conf	tim23-1 confirm
COc1ccccc1/C=C1\N=C(C(C)(C)C)OC1=O	47	44	51	.	.	47	34	67
COc1ccc(C/C(N)=N/OC(=O)COc2ccccc2C)cc1	.	51	55	.	.	39	/	41
Cc1nn(-c2ccccc2)c(Cl)c1C(=O)OCC(=O)NCCc1ccccc1	.	.	.	.	.	/	/	/
CC12CCC(C/C1=N\OC(=O)c1ccc(F)cc1)C2(C)C (stereo not drawn)	71	66	71	.	.	64	67	78
COC(=O)c1ccc(/C=C2\N=C(SC)SC2=O)cc1	.	.	.	.	.	/	/	/
COC(=O)c1ccc(C)c(NC(=O)c2ccc(Cn3cc([N+](=O)[O-])cn3)o2)c1	.	.	.	.	.	/	/	/

High-throughput results as filed in PubChem BioAssay.
